The text below walks through data of PubChem BioAssay AID2842 (Southern Research Institute, 2010).

The whole screen tested about 24,000 compounds, of which about 1,200 (5%) were called active. Inconclusive results (about 2%) are left out. Not all results are given here. Values without a mark were called inactive. No rule for the calls is given here.

The nature of this experiment: Mycobacterium tuberculosis H37Rv growth inhibition, putative kinase inhibitor library, confirmatory dose response (AID 2842).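 Also: bacteria incubated one week before Alamar blue readout; 0% = bacteria only wells and 100% = bacteria with high antibiotic.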 As to conditions: M. tuberculosis H37Rv growth inhibition; CC50: measured here: Vero cell cytotoxicity; inhibition: hits give high values.
`CCCNC(=O)CSc1nc2c([nH]c3ccccc32)c(=O)n1-c1ccc(OC)c(OC)c1`: the inhibition – broadly, the drop in the measured response relative to a control, in per cent – is 3.01%.

For `COc1ccc(C(=O)c2cn(Cc3cccc(F)c3)c3ccccc3c2=O)cc1`, the inhibition was -1.95%.

As to `CC1CCc2c(sc(NC(=O)c3ccc(-c4nc5ccccc5s4)s3)c2C#N)C1` (stereo unspecified), the inhibition was 2.71%.

For `CCOc1cc(C(=O)Nc2nnc(-c3ccc(C)cc3)s2)cc(OCC)c1OCC`, the inhibition is 12.5%.

In the case of `Cc1ccc(C)c(S(=O)(=O)Nc2ccc(C(=O)N3CCOCC3)cc2)c1`, the inhibition was -13.6%.

With `CCN(c1ccccc1)S(=O)(=O)c1ccc(C(=O)Nc2nc(-c3ccc(C#N)cc3)cs2)cc1`, the inhibition is -5.78%.

Take `O=C(O)c1cc(-c2ccc(F)cc2)nc2ccccc12`: the inhibition is -3.79%.

`C=CCn1c(=O)c2c(nc(N/N=C/c3ccccc3O)n2C)n(C)c1=O`: the inhibition is 69.7%.

In the case of `CCn1c2c(c(=O)[nH]c1=O)C(c1ccc(O)cc1)C1=C(CC(C)(C)CC1=O)N2` (stereo unspecified), the inhibition is -10.5%.

For the compound `CCSC1=C(C#N)C(c2ccco2)C(C(=O)Nc2ccccc2OC)=C(C)N1` (stereo unspecified), the inhibition is 13.1%.

For `O=C(CSc1cn(Cc2ccccc2Cl)c2ccccc12)Nc1nc2ccccc2s1`, the inhibition was 10.2%.

Regarding `COC(=O)c1sc2nc(N)c(C#N)c(-c3ccco3)c2c1N`, the inhibition was -11.1%.

Consider `O=C1NCCc2c(OCC(=O)N3CCCC3)cccc21`, for which the inhibition was -13.2%.

Regarding `CCN1C(=O)C2(C(C#N)=C(N)Oc3c2oc(CO)cc3=O)c2ccccc21` (stereo unspecified), the inhibition is -2.38%.

As to `O=C(CSc1ccc2nnc(-c3cccnc3)n2n1)Nc1cccc(C(F)(F)F)c1`, the inhibition is 2.18%.

With `Cn1c(=O)c2c([nH]c(=S)n2Cc2ccc(F)cc2)n(C)c1=O`, the inhibition is -5.83%.

Consider `O=c1/c(=C/c2ccc(Br)cc2)sc2nc(-c3ccncc3)nn12`, for which the inhibition was -4.93%.

Take `Cc1ccc(S(=O)(=O)CCC(=O)Nc2nc(-c3cccc([N+](=O)[O-])c3)cs2)cc1`: the inhibition was -0.9%.

Turning to `CCC(CC)C(=O)Nc1nnc(-c2ccc(Br)cc2)s1`, the inhibition was 5.92%.

Consider `COc1ccc(Cl)c2sc(N3CCN(C(=O)COc4ccccc4)CC3)nc12`, for which the inhibition is -14.7%.

On to `Fc1ccc(-c2nnc(Nc3nc4c(F)cccc4s3)o2)cc1`, for which the inhibition is 35.7%.

Regarding `CSc1cccc2sc(Nc3ccccc3Cl)nc12`, the inhibition is 43.9%.

In the case of `COc1cccc(N2CC(NC(=O)N3CCN(c4ccc(F)cc4)CC3)CC2=O)c1` (stereo unspecified), the inhibition is 1.73%.

In the case of `O=C(CN1N=NC2C(=O)N(c3ccc(F)c(F)c3)C(=O)C21)Nc1cccc(F)c1` (stereo unspecified), the inhibition is -18.6%.

As for `COc1ccc(N2C(=O)/C(=C3/C(=O)N(C)c4ccccc43)SC2=S)c(OC)c1`, the inhibition is -6.83%.

Turning to `NC(=O)N/N=C/c1ccccc1[N+](=O)[O-]`, the inhibition is -0.23%.

As for `Cc1ccc(-n2nnc3c(=O)n(CC(=O)Nc4cccc(F)c4)cnc32)cc1Cl`, the inhibition was 5.52%.

Turning to `O=c1[nH]c(NCCc2ccccc2)nnc1-c1ccccc1`, the inhibition is -9.26%.

As for `O=C(O)/C=C/C(=O)NCc1cn(-c2ccccc2)nc1-c1ccc(Cl)cc1`, the inhibition is -11.2%.

Turning to `Nc1ncnc2c1c1nc3ccccc3nc1n2CCc1ccccc1`, the inhibition is -4.35%.

Consider `COC(CNc1ncnc2c1cnn2-c1ccc(C)c(Cl)c1)OC`, for which the inhibition is 15.5%.

`CCOc1cccc(/C=N\NC(=O)Cn2cnc3ccccc32)c1O`: the inhibition was -6.32%.

As for `Cc1nnc(SCCn2c(N3CCN(Cc4ccccc4)CC3)nc3c2c(=O)[nH]c(=O)n3C)s1`, the inhibition is 4.11%.

Consider `CC(=O)Nc1ccc(NC(=O)NC2CC(=O)N(c3ccc(C)cc3)C2)cc1` (stereo unspecified), for which the inhibition was -0.32%.

For `Cc1ccc(C)c(-c2nnc(NC(=O)/C=C/c3ccccc3)o2)c1`, the inhibition is 75.9%.

Turning to `Cc1cccc(-c2nnn3c2nc(NCCc2ccc(S(N)(=O)=O)cc2)c2ccccc23)c1`, the inhibition is -2.93%.

On to `O=C(NCCO)c1ccc(CSc2nc3ccccc3c(=O)[nH]2)cc1`, for which the inhibition is -16.4%.

Regarding `Cn1c(=O)c2c(SCC(=O)Nc3nc4ccccc4s3)nc(-c3ccc(F)cc3)nc2n(C)c1=O`, the inhibition was 14.6%.

For `NC(=O)c1nc(-c2cccnc2)nc2c1[nH]c(=O)n2-c1ccc(Cl)c(Cl)c1`, the inhibition was 5.29%.

Take `CCOC(=O)CNc1ncnc(N)c1[N+](=O)[O-]`: the inhibition is 2.73%.

As to `Fc1ccc2nc(Nc3ccc4c(c3)OCCO4)sc2c1`, the inhibition was 72.2%.

`CC(=O)N1CCc2c(sc(NC(=O)c3ccc4ccccc4c3)c2C#N)C1`: the inhibition is 13.2%.

`CCOC(=O)c1ccc(Nc2nnc3[nH]c(=O)c4c(C)c(C)sc4n23)cc1`: the inhibition is -12.7%.

`COc1cc(OC)cc(C(=O)NCCc2cc3ccc(C)cc3[nH]c2=O)c1`: the inhibition was -10.9%.

For `CCOC(=O)N1CCN(C(c2cccnc2)c2c(O)cc(C)n(CCOC)c2=O)CC1` (stereo unspecified), the inhibition was 0.85%.

For the compound `COc1ccc(Cl)c2sc(N(Cc3cccnc3)C(=O)c3cccc(S(C)(=O)=O)c3)nc12`, the inhibition is -13.3%.

For `CC(=O)Nc1ccc(NC(=O)CSc2nnc(CNC(=O)c3ccccc3)o2)cc1`, the inhibition was -8.68%.

`Cn1c(=O)[nH]c(=O)c2c1nc(N1CCC(Cc3ccccc3)CC1)n2CCSc1nc2ccccc2o1`: the inhibition is 19.9%.

For `Cc1ccc(CSc2nc3c(c(=O)[nH]c(=O)n3C)n2Cc2ccccc2Cl)cc1`, the inhibition is -2.78%.

Consider `CC1CCCN(S(=O)(=O)c2ccc(C(=O)Nc3nc4ccc5ccccc5c4s3)cc2)C1` (stereo unspecified), for which the inhibition was 14.8%.

As for `Nn1c(SCC(=O)Nc2ccc(C(F)(F)F)cc2)nncc1=O`, the inhibition is -15.7%.

With `O=C(Nc1nc(-c2ccc3c(c2)OCCO3)cs1)c1cccc(Cl)c1`, the inhibition was -0.85%.

In the case of `COc1cc2nc(Nc3cccc(Cl)c3)sc2cc1OC`, the inhibition is 48.6%.

Regarding `COc1ccc2c(c1)c(=O)c(C(=O)c1ccc(Cl)cc1)cn2CC(=O)Nc1ccc2c(c1)OCO2`, the inhibition was -1.76%.

Regarding `CC(C)c1ccc(OCC(=O)N/N=C/c2ccco2)cc1`, the inhibition is 6.99%.

On to `CCOC(=O)c1sc2nc(-c3ccccc3)cc(-c3ccccc3)c2c1N=Cc1cc(I)cc(I)c1O`, for which the inhibition was -1.26%.
